Data taken from the supplement of paper PMC6555819.

How the values were obtained:
Experiment in all cases: PBM binding z-score (relative to random genomic background probes); higher = stronger binding; sequences stand for … in GC…GCGATTGACAGCGTAGAATGAAGG
[1] = system: FXR:RXRa (NR concentration 270 nM, RXRa partner concentration 90 nM)
Method in brief: (§1)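 Scanned fluorescence from custom Agilent 4×180K protein-binding microarrays was regression-normalized. Binding z-scores use random background probes as reference. Ligand-free nuclear receptor dimers were incubated on the arrays for 1 h and detected with antibodies against each partner (one per run).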

[2] = system: LXRa:RXRa (NR concentration 270 nM, RXRa partner concentration 90 nM)
Method in brief: as §1

[3] = system: LXRa homodimer (NR concentration 270 nM)
Method in brief: as §1

[4] = system: LXRb:RXRa (NR concentration 270 nM, RXRa partner concentration 90 nM)
Method in brief: as §1

[5] = system: LXRb homodimer (NR concentration 270 nM)
Method in brief: as §1

[6] = system: PPARa:RXRa (NR concentration 270 nM, RXRa partner concentration 90 nM)
Method in brief: as §1

[7] = system: PPARg:RXRa (NR concentration 180 nM, RXRa partner concentration 90 nM)
Method in brief: as §1

[8] = system: PPARg:RXRa 270nM:90nM, anti-RXR (NR concentration 270 nM, RXRa partner concentration 90 nM)
Method in brief: as §1

[9] = system: PPARg:RXRa 30nM:10nM, anti-RXR (NR concentration 30 nM, RXRa partner concentration 10 nM)
Method in brief: as §1

[10] = system: PPARg:RXRa 90nM:30nM, anti-RXR (NR concentration 90 nM, RXRa partner concentration 30 nM)
Method in brief: as §1

Sequence | PBM binding z-score [1] | PBM binding z-score [2] | PBM binding z-score [3] | PBM binding z-score [4] | PBM binding z-score [5] | PBM binding z-score [6] | PBM binding z-score [7] | PBM binding z-score [8] | PBM binding z-score [9] | PBM binding z-score [10]
CCTACTTGGTCAGGAGGTCACACACCGGATATGA | 3.55 | 3.69 | 2.02 | 3.39 | 0.285 | 4.29 | 3.39 | 3.9 | 1.75 | 3.1
AGTAAAAGTTCAGGACGAGGTAACGTAAAGCACG | 3.83 | 3.28 | 1.42 | 1.75 | 0.493 | 2.63 | 1.81 | 2.14 | 0.671 | 1.29
ATTCCAAGGTGATCGTGAGGTCGTTGATACTAAC | 2.16 | 1.56 | 0.734 | 1.23 | 0.167 | 1.52 | 0.194 | 0.382 | 0.172 | 0.122
TCTATTAGTTGAAGTGCAACCGACGAGTCCGTTT | 0.802 | 0.953 | 0.178 | 0.755 | 0.464 | 1.02 | -0.119 | 2.15 | 3.77 | 2.88
TAGCCTAGGTCATGCGGGCCTGTATAGTGTCGGC | 3.73 | 3.24 | 0.135 | 1.6 | -0.428 | 3.27 | 1.91 | 2.39 | 0.161 | 1.45
GCGACTGGGGCATCAGCAGGTTACGATAACTTAA | -0.306 | -0.214 | -0.449 | 0.641 | -0.638 | 1.38 | 1.05 | 0.876 | -0.247 | 0.263
CCTACTAGGCCATTCAGAGGTCATTGATCATATG | 3.52 | 4.52 | 7.03 | 4.15 | 1.58 | 4.04 | 3.11 | 3.87 | 1.41 | 3.08
TCATATAGGTAATACAGGTGAAAGGCGGCATCTA | 1.01 | 1.22 | 0.706 | 0.93 | 0.000841 | 2.25 | 2.3 | 3.69 | 4.62 | 4.1
CGTCCAAGGCCAAAGGTCAGTGAAGAGATGACGG | 4.06 | 3.48 | 0.794 | 3.05 | -0.142 | 5.2 | 7.29 | 6.97 | 5.65 | 7.26
CCTTACGGGTCACTGTCAGGTTATAGCATTTGGA | 5.05 | 4.27 | 0.129 | 3.23 | -0.0879 | 4.73 | 3.83 | 4.04 | 1.22 | 2.8
CTCGAGAGGTCGTGCTCAGGTGAGTATACCAAAC | 3.66 | 2.94 | -0.247 | 3.32 | -0.109 | 4.28 | 1.58 | 2.21 | 0.228 | 1.11
ATCTCTAGGTAACAAGTTCAGTGAGAGAGAGGAC | 0.938 | 0.818 | 0.556 | 0.613 | 1.01 | 1.54 | 1.41 | 2.15 | 0.897 | 1.64
GTACCACGGTGAATAGGTCGTTGATGAGTAGGCG | -0.0112 | -0.00221 | -0.237 | -0.365 | -0.842 | 0.664 | 0.525 | 0.597 | -0.227 | 0.557
TCTATTAGTTGAACGGCAACCGACGAGTCCGTTT | 0.294 | 0.618 | 0.311 | 0.621 | 0.735 | 0.859 | 0.133 | 1.87 | 3.63 | 2.83
AGAACGAGGGCACGCTGAGTTGGTAGCAGAGTAG | 0.682 | 0.402 | -0.489 | -0.113 | -0.719 | 1.87 | 1.62 | 1.46 | -0.03 | 0.942
CCTAGCAGGCCAATCTGGGTCACCCAAGGCTTGA | 0.68 | 1.16 | -0.385 | 0.427 | -0.863 | 3.04 | 2.45 | 2.51 | -0.13 | 1.89
CGAACGAGGGCATTAGTTGATAGCAAATGCCGAT | 0.0908 | -0.0116 | -0.501 | -0.0875 | -0.766 | 0.595 | 0.83 | 0.432 | 0.0228 | -0.0505
ATCTCTAGGTAAAGTTCAGAGAAAGATCGATAGA | 1.31 | 1.89 | 1.72 | 1.3 | 0.639 | 2.4 | 3.54 | 4.66 | 2.76 | 4.68
TCATATAGGTAATGCAGGTGAAAGTCGGCATCTA | 0.698 | 0.973 | 0.228 | 0.199 | -0.224 | 2.23 | 1.65 | 2.58 | 3.86 | 2.86
TATACAGGGTCAAAGGCCAGCGTACGAATGTCGA | 7.47 | 6.28 | 2.26 | 4.8 | 2.36 | 6.28 | 8.39 | 7.25 | 5.73 | 7.51
CGTCCAAGGTCAAGGACAGTGAAAGAGACTCGAA | 6.84 | 4.98 | 0.198 | 3.81 | 0.401 | 5.57 | 5.12 | 5.16 | 1.84 | 3.73
ATCTCTACGTAAGACTCAGTTCAGTGAAGAACGC | 0.165 | 0.16 | 0.552 | 0.484 | 0.986 | 0.0277 | 0.265 | 0.146 | 0.213 | 0.131
ATACCAAGGTGAGCGTGAGGTCGTTGATACTAAC | 1.64 | 1.3 | 0.0516 | 1.31 | -0.401 | 2.05 | 1.03 | 0.903 | 0.0304 | 0.391
